{"source": "the supplement of paper PMC10849652", "note": "About 7,900 targets were measured; listed, in parts, are those with a hit and a random draw of the rest. About 0.6% of all pairs of compound and target were hits. Unmarked numbers belong to inactive results.", "data": [{"compound": "CN1CCN(c2nc(C3=C(c4c[nH]c5ccccc45)C(=O)NC3=O)c3ccccc3n2)CC1 [sotrastaurin]", "experiment": "log2 fold change, soluble protein after heating vs DMSO (PISA); higher = thermal stabilisation; K562 cells, 10 uM, 30 min; active = over 0.2 and 3.5 SD of the protein, either way, in both replicates (recomputed)", "procedure,_shortened": "(§1)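 For each measurement, 10 μM compound was applied for 30 min to K562 cells at 2×10^6 cells/mL. Aliquots were heated for 3 min across 48°C-58°C, pooled, and extracted in PBS with 0.5% NP-40 at 4°C; the supernatant after 21,000xg for 90 min was soluble protein. This was quantified by TMTpro 16plex LC-MS/MS with channel sums equalised, and thermal stability was reported relative to control samples from duplicates, on a log2 fold-change scale.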", "values": [{"target": "HSPA8 (UniProt P11142)", "log2 fold change": 0.007}, {"target": "HADHB (UniProt P55084)", "log2 fold change": 0.011}, {"target": "HDAC1 (UniProt Q13547)", "log2 fold change": -0.026}, {"target": "GMEB2 (UniProt Q9UKD1)", "log2 fold change": -0.019}, {"target": "HEATR5B (UniProt Q9P2D3)", "log2 fold change": 0.008}, {"target": "GBA2 (UniProt Q9HCG7)", "log2 fold change": -0.026}, {"target": "HIST2H3A (UniProt Q71DI3)", "log2 fold change": 0.063}, {"target": "GALNT1 (UniProt Q10472)", "sequence (Q10472 whole entry, looked up)": "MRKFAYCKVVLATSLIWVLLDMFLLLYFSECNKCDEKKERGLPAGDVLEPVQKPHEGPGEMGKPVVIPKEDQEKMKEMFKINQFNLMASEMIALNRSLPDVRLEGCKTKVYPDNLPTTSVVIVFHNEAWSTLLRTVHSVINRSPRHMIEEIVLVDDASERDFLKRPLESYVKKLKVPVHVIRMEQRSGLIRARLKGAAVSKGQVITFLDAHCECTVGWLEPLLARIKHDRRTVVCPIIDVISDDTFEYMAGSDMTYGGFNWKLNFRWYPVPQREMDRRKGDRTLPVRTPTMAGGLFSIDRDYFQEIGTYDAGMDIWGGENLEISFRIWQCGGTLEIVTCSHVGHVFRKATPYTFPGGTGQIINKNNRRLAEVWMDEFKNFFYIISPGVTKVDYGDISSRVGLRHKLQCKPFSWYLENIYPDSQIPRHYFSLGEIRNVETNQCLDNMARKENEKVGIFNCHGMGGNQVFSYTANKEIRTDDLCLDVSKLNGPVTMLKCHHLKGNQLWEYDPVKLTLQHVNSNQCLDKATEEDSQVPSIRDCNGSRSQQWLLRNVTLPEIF", "log2 fold change": 0.03}, {"target": "HDGFL2 (UniProt Q7Z4V5)", "sequence (Q7Z4V5 whole entry, looked up)": "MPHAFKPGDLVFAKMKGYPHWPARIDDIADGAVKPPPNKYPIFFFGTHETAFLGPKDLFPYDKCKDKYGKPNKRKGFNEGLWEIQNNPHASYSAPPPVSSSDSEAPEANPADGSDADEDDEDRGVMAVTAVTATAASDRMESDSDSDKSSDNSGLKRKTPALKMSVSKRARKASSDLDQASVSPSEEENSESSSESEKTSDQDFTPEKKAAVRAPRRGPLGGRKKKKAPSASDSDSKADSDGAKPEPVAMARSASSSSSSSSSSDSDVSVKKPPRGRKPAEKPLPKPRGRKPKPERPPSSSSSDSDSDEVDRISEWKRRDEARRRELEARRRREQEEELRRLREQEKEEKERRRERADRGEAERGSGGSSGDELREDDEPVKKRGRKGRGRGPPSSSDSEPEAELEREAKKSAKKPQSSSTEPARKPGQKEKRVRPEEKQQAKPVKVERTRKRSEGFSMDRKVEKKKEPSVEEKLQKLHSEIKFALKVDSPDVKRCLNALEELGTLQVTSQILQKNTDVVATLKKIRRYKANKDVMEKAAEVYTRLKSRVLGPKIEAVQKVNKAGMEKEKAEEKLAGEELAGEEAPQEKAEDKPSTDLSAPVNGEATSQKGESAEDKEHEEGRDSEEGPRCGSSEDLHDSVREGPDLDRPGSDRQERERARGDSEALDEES", "log2 fold change": 0.119}, {"target": "HAUS4 (UniProt Q9H6D7)", "sequence (Q9H6D7 whole entry, looked up)": "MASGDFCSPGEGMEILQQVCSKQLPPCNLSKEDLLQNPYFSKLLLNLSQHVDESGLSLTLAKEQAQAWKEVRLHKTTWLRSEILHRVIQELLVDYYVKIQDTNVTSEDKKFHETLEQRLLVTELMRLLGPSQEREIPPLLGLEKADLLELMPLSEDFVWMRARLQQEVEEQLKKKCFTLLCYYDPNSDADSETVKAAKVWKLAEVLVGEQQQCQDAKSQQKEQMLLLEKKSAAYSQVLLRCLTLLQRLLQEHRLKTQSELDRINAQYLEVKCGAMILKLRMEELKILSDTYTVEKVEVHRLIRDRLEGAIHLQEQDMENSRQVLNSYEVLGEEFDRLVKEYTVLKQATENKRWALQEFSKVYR", "log2 fold change": -0.194}, {"target": "GLIPR2 (UniProt Q9H4G4)", "log2 fold change": -0.027}, {"target": "FNTB (UniProt P49356)", "log2 fold change": 0.346}, {"target": "GOLPH3 (UniProt Q9H4A6)", "sequence (Q9H4A6 whole entry, looked up)": "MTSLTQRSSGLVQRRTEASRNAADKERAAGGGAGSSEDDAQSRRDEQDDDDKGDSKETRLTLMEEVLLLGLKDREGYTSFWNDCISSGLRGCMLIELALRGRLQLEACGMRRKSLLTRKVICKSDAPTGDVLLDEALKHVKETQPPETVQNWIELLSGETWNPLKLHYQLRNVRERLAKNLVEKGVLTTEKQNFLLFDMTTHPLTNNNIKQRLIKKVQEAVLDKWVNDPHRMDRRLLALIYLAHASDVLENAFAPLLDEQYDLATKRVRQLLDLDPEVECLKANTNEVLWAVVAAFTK", "log2 fold change": -0.046}, {"target": "GHDC (UniProt Q8N2G8)", "sequence (Q8N2G8 whole entry, looked up)": "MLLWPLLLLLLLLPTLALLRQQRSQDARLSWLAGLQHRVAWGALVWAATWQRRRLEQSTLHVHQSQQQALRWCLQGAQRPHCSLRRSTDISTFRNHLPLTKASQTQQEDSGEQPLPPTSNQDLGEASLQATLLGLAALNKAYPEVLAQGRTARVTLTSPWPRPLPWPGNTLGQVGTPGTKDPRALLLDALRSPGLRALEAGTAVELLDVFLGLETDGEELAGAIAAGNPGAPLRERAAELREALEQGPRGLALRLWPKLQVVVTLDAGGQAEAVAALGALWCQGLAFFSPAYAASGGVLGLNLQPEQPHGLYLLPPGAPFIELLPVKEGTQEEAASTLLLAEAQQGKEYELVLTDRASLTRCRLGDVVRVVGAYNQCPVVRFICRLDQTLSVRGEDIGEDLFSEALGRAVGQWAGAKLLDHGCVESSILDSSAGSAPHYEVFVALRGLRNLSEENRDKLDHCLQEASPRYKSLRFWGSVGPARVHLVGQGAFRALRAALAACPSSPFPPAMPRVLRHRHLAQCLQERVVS", "log2 fold change": 0.085}, {"target": "HDAC2 (UniProt Q92769)", "log2 fold change": -0.02}, {"target": "FIBP (UniProt O43427)", "sequence (O43427 whole entry, looked up)": "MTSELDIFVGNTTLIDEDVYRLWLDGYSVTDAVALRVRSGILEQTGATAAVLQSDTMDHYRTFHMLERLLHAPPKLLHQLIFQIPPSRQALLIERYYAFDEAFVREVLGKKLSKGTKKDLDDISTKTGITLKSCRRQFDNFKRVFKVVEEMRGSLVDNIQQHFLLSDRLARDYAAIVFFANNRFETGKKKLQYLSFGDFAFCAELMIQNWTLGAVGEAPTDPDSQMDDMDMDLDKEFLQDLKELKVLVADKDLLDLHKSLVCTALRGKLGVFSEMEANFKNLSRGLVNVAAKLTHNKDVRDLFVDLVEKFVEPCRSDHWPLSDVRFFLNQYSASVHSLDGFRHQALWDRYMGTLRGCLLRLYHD", "log2 fold change": -0.05}, {"target": "FERMT3 (UniProt Q86UX7)", "sequence (Q86UX7 whole entry, looked up)": "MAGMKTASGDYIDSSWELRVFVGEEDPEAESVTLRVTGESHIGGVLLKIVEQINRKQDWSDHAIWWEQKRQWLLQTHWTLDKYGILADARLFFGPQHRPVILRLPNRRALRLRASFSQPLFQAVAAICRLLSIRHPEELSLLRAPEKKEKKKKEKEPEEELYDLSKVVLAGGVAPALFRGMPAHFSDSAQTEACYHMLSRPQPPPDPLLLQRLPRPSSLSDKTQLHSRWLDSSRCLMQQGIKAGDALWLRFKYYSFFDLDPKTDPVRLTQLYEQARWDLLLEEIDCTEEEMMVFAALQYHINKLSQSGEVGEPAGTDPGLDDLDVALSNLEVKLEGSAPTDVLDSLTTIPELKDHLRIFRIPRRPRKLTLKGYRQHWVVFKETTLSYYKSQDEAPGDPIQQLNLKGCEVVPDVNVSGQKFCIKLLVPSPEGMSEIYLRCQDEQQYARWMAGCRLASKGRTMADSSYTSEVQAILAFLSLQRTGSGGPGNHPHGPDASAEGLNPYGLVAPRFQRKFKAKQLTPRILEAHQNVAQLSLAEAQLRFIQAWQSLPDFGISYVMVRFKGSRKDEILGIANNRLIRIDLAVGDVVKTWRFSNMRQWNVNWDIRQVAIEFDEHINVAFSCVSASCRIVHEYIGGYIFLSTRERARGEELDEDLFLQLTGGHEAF", "log2 fold change": -0.016}, {"target": "HIP1R (UniProt O75146)", "log2 fold change": -0.045}, {"target": "HNRNPF (UniProt P52597)", "log2 fold change": -0.121}, {"target": "HNRNPH2 (UniProt P55795)", "log2 fold change": -0.081}, {"target": "GALC (UniProt P54803)", "sequence (P54803 whole entry, looked up)": "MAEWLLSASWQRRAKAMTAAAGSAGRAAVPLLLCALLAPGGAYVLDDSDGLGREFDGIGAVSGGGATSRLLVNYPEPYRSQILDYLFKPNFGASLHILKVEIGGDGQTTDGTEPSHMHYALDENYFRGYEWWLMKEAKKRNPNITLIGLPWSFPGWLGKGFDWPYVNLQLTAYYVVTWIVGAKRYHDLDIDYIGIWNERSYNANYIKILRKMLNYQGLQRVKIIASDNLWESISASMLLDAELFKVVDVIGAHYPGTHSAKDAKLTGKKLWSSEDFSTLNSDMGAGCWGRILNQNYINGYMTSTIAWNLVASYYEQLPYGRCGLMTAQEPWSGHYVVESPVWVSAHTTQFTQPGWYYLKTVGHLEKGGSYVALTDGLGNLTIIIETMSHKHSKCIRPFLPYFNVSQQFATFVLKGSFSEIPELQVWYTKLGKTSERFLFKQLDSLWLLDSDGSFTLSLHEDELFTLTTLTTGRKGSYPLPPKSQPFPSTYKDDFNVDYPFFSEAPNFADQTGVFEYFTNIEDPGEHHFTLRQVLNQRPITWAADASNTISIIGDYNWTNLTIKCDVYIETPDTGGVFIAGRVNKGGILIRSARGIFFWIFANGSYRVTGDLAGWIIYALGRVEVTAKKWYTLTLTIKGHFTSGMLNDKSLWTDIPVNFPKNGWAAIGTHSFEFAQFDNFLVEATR", "log2 fold change": 0.047}, {"target": "FASTKD1 (UniProt Q53R41)", "sequence (Q53R41 whole entry, looked up)": "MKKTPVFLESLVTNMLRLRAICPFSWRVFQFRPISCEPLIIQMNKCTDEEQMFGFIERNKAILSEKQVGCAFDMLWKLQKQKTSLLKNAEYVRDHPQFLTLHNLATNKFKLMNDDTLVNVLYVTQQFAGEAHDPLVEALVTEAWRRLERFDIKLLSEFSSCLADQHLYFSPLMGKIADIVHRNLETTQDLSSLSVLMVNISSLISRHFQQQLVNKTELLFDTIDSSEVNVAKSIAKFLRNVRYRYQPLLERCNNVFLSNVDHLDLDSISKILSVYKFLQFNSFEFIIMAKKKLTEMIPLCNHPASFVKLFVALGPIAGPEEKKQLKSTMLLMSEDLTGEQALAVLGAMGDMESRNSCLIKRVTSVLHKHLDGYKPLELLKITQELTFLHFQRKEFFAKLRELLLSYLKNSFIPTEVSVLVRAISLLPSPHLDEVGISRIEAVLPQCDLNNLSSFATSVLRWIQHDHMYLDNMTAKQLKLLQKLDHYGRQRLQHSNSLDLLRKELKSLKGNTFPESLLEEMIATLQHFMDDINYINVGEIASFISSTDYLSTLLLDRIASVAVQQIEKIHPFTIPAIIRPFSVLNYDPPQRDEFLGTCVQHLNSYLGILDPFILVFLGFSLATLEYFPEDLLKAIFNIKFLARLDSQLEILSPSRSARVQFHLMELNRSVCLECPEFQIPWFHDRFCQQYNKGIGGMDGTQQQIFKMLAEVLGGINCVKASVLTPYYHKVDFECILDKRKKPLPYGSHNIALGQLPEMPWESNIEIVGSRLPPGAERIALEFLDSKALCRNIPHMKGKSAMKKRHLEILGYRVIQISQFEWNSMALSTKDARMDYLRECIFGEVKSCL", "log2 fold change": -0.046}]}, {"compound": "CN1CC[C@H](c2c(O)cc(O)c3c(=O)cc(-c4ccccc4Cl)oc23)[C@H](O)C1 [alvocidib]", "experiment": "log2 fold change, soluble protein after heating vs DMSO (PISA); higher = thermal stabilisation; K562 cells, 10 uM, 30 min; active = over 0.2 and 3.5 SD of the protein, either way, in both replicates (recomputed)", "procedure,_shortened": "as §1", "values": [{"target": "FAM91A1 (UniProt Q658Y4)", "log2 fold change": -0.037}, {"target": "GSK3B isoform 2 (UniProt P49841)", "log2 fold change": 0.052}, {"target": "GDPD1 (UniProt Q8N9F7)", "log2 fold change": -0.058}, {"target": "FIS1 (UniProt Q9Y3D6)", "log2 fold change": -0.11}, {"target": "GTF2H3 (UniProt Q13889)", "log2 fold change": -0.071}, {"target": "HSPA8 (UniProt E9PK54)", "log2 fold change": 0.332}, {"target": "FMC1 (UniProt Q96HJ9)", "log2 fold change": 0.026}, {"target": "HEXA (UniProt P06865)", "log2 fold change": 0.005}, {"target": "HTATIP2 isoform 3 (UniProt Q9BUP3)", "log2 fold change": -0.113}, {"target": "GTF2E1 (UniProt P29083)", "log2 fold change": -0.148}, {"target": "IDI1 isoform 2 (UniProt Q13907)", "log2 fold change": -0.017}, {"target": "GAPVD1 isoform 6 (UniProt Q14C86)", "log2 fold change": -0.063}, {"target": "HSPA8 (UniProt P11142)", "log2 fold change": 0.01}, {"target": "HADHB (UniProt P55084)", "log2 fold change": -0.283}, {"target": "HDAC1 (UniProt Q13547)", "log2 fold change": -0.137}, {"target": "GMEB2 (UniProt Q9UKD1)", "log2 fold change": -0.197}, {"target": "HEATR5B (UniProt Q9P2D3)", "log2 fold change": -0.023}, {"target": "GBA2 (UniProt Q9HCG7)", "log2 fold change": -0.063}, {"target": "HIST2H3A (UniProt Q71DI3)", "log2 fold change": 0.165}, {"target": "GALNT1 (UniProt Q10472)", "log2 fold change": -0.005}, {"target": "HDGFL2 (UniProt Q7Z4V5)", "log2 fold change": 0.007}, {"target": "HAUS4 (UniProt Q9H6D7)", "log2 fold change": 0.035}, {"target": "GLIPR2 (UniProt Q9H4G4)", "log2 fold change": 0.054}, {"target": "FNTB (UniProt P49356)", "log2 fold change": -0.113}, {"target": "GOLPH3 (UniProt Q9H4A6)", "log2 fold change": -0.081}, {"target": "GHDC (UniProt Q8N2G8)", "log2 fold change": -0.029}, {"target": "HDAC2 (UniProt Q92769)", "log2 fold change": -0.091}, {"target": "FIBP (UniProt O43427)", "log2 fold change": -0.01}, {"target": "FERMT3 (UniProt Q86UX7)", "log2 fold change": -0.055}, {"target": "HIP1R (UniProt O75146)", "log2 fold change": -0.069}, {"target": "HNRNPF (UniProt P52597)", "log2 fold change": -0.088}, {"target": "HNRNPH2 (UniProt P55795)", "log2 fold change": -0.106}, {"target": "GALC (UniProt P54803)", "log2 fold change": -0.03}, {"target": "FASTKD1 (UniProt Q53R41)", "log2 fold change": -0.12}]}]}
